According to PubChem BioAssay (EPA / NIEHS):
Results filed as inconclusive are left out. Activity calls are given as the source filed them. How the source made its calls: active means hit-call score of the fitted dose curve at least 0.9, where 1 is the maximum; inconclusive means response in the unintended direction; inactive means score below 0.9.

Assay: Tanguay_ZF_120hpf_NC_legacy: (Legacy) Oregon State University Tanguay Lab 120 Hour Post-fertilization zebrafish Assay for Notochord and Tail Malformation (AID 2283656)
How it was run: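 Dechorionated 5D zebrafish, 1/well from 6 hpf; static exposure to 120 hpf, 28C, sealed, dark; final DMSO 0.64% v/v. NC scored binary (present/absent); dead embryos not scored. Fit vs DMSO baseline, gain direction.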

Structure (SMILES) | outcome
O=[N+]([O-])C(CO)(CO)CO | inactive
CCc1c(C(=O)NN2CCCCC2)nn(-c2ccc(Cl)cc2Cl)c1-c1ccc(Br)cc1 | inactive
C[Si]1(C)O[Si](C)(C)O[Si](C)(C)O[Si](C)(C)O1 | inactive
COC(=O)c1ccc(O)cc1 | inactive
CCCCCCCCCCCC(=O)OC | inactive
CCCCc1ccc2c(n1)[C@@H](c1ccc(OC)cc1C[C@H](C)C(=O)O)[C@H](C(=O)O)[C@H]2c1ccc2c(c1)OCO2 | inactive
NC(=O)Cn1c(=O)cc(CCN2CCN(c3nccc4sccc34)CC2)c2ccc(F)cc21 | inactive
C=CCOC(=O)c1ccccc1C(=O)OCC=C | inactive
COc1ccc(S(=O)(=O)N2C(=O)[C@@](c3ccccc3OC)(N3C[C@H](O)C[C@H]3C(=O)N(C)C)c3cc(Cl)ccc32)c(OC)c1 | inactive
Oc1ccc2c(c1)OC[C@@H](N1CCC(O)(c3ccc(F)cc3)CC1)[C@H]2O | inactive
CCCCCCCC=O | inactive
CNCc1cc(F)ccc1Oc1ccc(Cl)c(Cl)c1 | inactive
Nc1ccc2c(c1)C(=O)c1ccccc1C2=O | inactive
CCCCOC(=O)CCCCCCCCC(=O)OCCCC | inactive
Cc1nc(-c2ccc3c(c2)CCN(CCC2CCC(NC(=O)/C=C/c4ccc(F)cc4)CC2)CC3)no1 (centres undefined) | inactive
COCCOC[C@H](CC1(C(=O)NC2CCC(C(=O)O)CC2)CCCC1)C(=O)Oc1ccc2c(c1)CCC2 (some centres undefined) | inactive
c1cc(-c2ccncc2)ccn1 | inactive
CCCCCC(=O)O | inactive
CC(CO)OC(C)CO (centres undefined) (tested in a mixture with another compound) | inactive
